# Assay results as given in ChEMBL document CHEMBL3988442, “University of Dundee, Small-Polar-MMV Screening Library” (2021).
# The whole screen tested about 48,000 compounds, of which about 13,000 (27%) showed an effect of 50% or more. Some of the results follow.
# Test system: Wolbachia pipientis
# Assay: Anti-Wolbachia Cell-Based Screen
# Assay type: functional
# Parameters: scale not given: in the data most compounds retested in dose-response had high values
# Conditions: 5 µM
row,SMILES,Percent Effect [%]
1,CS(=O)(=O)N1CC[C@H]2O[C@H](C(=O)NCCc3ccccn3)CC[C@H]21.O=C(O)C(F)(F)F,2.249
2,Cn1nc2c(cc1=O)CN(CC(=O)Nc1nncs1)CC2,-9.972
3,Cn1cc(C(=O)Nc2cc(F)ccc2OCC2CCCO2)ccc1=O (stereo not given),100.3
4,CC(C)(C)c1cn2nc(N3CCCC3Cn3cncn3)sc2n1 (stereo not given),-4.327
5,CCc1nc(C)cc(NC(C)C(=O)Nc2cc(F)ccc2C)n1 (stereo not given),4.426
6,Oc1ccccc1CN1CCC(n2cc(-c3ccc(F)cc3)nn2)CC1,-4.662
7,CC1CN(C)CCN1C(=O)c1cccn1Cc1cccs1 (stereo not given),-1.596
8,COC1COC2(CCN(C(=O)c3cscn3)CC2)C1 (stereo not given),-7.766
9,Cc1ccc(C(=O)N2CC[C@H]3[C@@H]2CCC(=O)N3c2cccnc2)o1.O=C(O)C(F)(F)F,-21.39
10,CCOCCCC(=O)N1CCN(c2cccc(OC)c2)C(C)C1 (stereo not given),5.389
11,O=C(c1cccn1Cc1cccs1)N1CCN2CCCCC2C1 (stereo not given),106.1
12,CC(C)(C)c1nc(CN2CCC(N3CCCCC3)CC2)no1,3.179
13,Cc1nc(C)n(CC2CCCN(CCC(=O)NC3CCCCC3)C2)n1 (stereo not given),153.2
14,Cc1noc(C)c1CN(C)C(=O)C1CCCCN1CC(C)C (stereo not given),0.6295
15,CC(C)C(C(=O)NCc1ccccc1-n1cccn1)N(C)C (stereo not given),-20.85
16,O=C(O)c1ccccc1C1CCN(Cc2ccc(-c3cc[nH]n3)o2)C1 (stereo not given),111.1
17,NS(=O)(=O)CCNC(=O)C1(c2ccccc2)CC1,-12.67
18,CCc1cnc(N2C[C@H](OCc3csc(C)n3)[C@H]3COC[C@H]32)nc1.O=C(O)C(F)(F)F.O=C(O)C(F)(F)F,4.189
19,c1nc2onc(C3CC3)c2cc1-c1nnc(C2CC2)o1,-6.537
20,CCN(Cc1c(F)cccc1Cl)c1cc(C2CCNCC2)nc(C)n1,117.3
21,CC(C)(Oc1ccc(C(N)=O)cc1)C(=O)N(CCC#N)CC1CCCO1 (stereo not given),108.9
22,Cc1nn(C)c(N(C)C)c1CNCc1cccc(Br)c1,-4.706
23,CC(C)c1ccc(O)c(C(=O)N2CCN(Cc3cscn3)CC2)c1,-2.44
24,CC1CN(C)c2ccccc2CN1C(=O)c1cnsn1 (stereo not given),-24.53
25,O=C(NCCc1cccs1)[C@]12COC[C@H]1CN(Cc1ccccn1)C2.O=C(O)C(F)(F)F.O=C(O)C(F)(F)F,-75.28

row,SMILES,Percent Effect [%]
1,Cc1cccc(CN2CCCC(O)(CNCc3cccc(F)c3)C2=O)c1 (stereo not given),-1.044
2,COCCCN(CCOC)Cc1nc2c(cnn2C)c(=O)[nH]1,93.22
3,O=C([C@H]1CCCO1)N1CC[C@H](O)[C@@H]1Cc1cccnc1,104.4
4,CN1CCCC[C@@H]2[C@H]1[C@@H](c1ccccc1)CCN2C(=O)c1ccccc1,-7.424
5,Cc1nc(C)n(CC2CCCCN2Cc2nnc(C3CC3)o2)n1 (stereo not given),1.656
6,CC(C)N(C)Cc1cncc2c1CCN(C(=O)c1cccc(C#N)c1)C2.Cl.Cl,-11.44
7,CC(C)Oc1ccccc1C(=O)NC1CC(=O)N(CC(F)(F)F)C1 (stereo not given),-7.447
8,O=C(c1cccc(S(=O)(=O)NCCc2nccs2)c1)N1CCOCC1,-12.77
9,Cn1nc(C(C)(C)C)cc1NC(=O)CSc1nnc[nH]1,-11.13
10,Cc1ccc(=O)n(CC2(O)CCN(Cc3cnc(C)nc3)CC2)n1,-9.776
11,CNC(=O)C1CCN(C(=O)CCn2cccn2)CC1,-8.925
12,CCc1nc(CN2CCCN(C(=O)C(C)COC)CC2)cs1 (stereo not given),7.127
13,CC(C)(Oc1ccc(F)cc1)C(=O)NCc1ccco1,-9.094
14,COc1ccccc1N1CCC(N2CCOCC(CO)C2)CC1 (stereo not given),9.24
15,O=S1(=O)NC(c2ccnc(N3CCCC3)n2)=Nc2ccccc21,149.4
16,CCN1C(=O)C2(CCOCC2)c2cc(NC(=O)c3cnoc3C)ccc21,-1.334
17,CCOC1CCCN(C(=O)c2cnc3c(cnn3C3CCCC3)c2)C1 (stereo not given),-8.504
18,CCCc1nc(CN2CCc3c(ncn3C3CC3)C2)cs1,72.74
19,CNC(=O)C1CCCN(C(=O)c2ccccc2-n2cc(CN)cn2)C1 (stereo not given),111.9
20,Cl.c1cnc2c(c1)cc([C@H]1CCCO1)n2CCN1CCCC1,88.22
21,CN(CC(=O)NCC(C)(C)c1ccc2c(c1)OCO2)c1cnccn1,-4.592
22,COCCn1ccnc1C1CCCN(c2ncnc3c(C)csc23)C1 (stereo not given),-8.002
23,O=C(NC1CC1)c1cc(Cl)ccc1-n1cnnn1,2.892
24,O=C(CCc1ccncc1)Nc1ccc(OCC2CCOCC2)cc1,5.919
25,CC1(C)CC1(C(=O)N1CC(c2cccnc2)C1)c1ccc(F)cc1 (stereo not given),-9.092

row,SMILES,Percent Effect [%]
1,Cl.O=S(=O)(c1ccc(Cl)cc1)N1CCc2nc(C3CCNCC3)ncc2C1,112
2,Cc1nc(CN2C(=O)COC3(CCN(Cc4ccco4)CC3)C2C)cs1.O=C(O)C(F)(F)F (stereo not given),-6.139
3,COCC1c2nnn(CC3CC3)c2CCN1C(=O)c1cccn1C (stereo not given),-3.461
4,CCOc1cc([C@H]2N[C@@H](c3nc(C)cs3)Cc3ccsc32)ccc1OC,131.4
5,Cc1nc([C@H]2C[C@H]3CN(C(=O)c4cc(C)c(C)s4)CC[C@@H]3O2)no1,1.908
6,COCCN1CCC2(CCCN(C(=O)c3cncn3C)C2)CC1.O=C(O)C(F)(F)F,-17.89
7,Cn1ccnc1CN1CCC2(CC(=O)N(c3ccc4c(c3)OCO4)C2)C1.O=C(O)C(F)(F)F (stereo not given),-22.94
8,N[C@@H]1CCN(Cc2cccc(N3CCOCC3)c2)C[C@H]1O,-37.83
9,O=C(O)C(F)(F)F.O=C([C@H]1C[C@H]2OCC[C@H]2N(Cc2ccoc2)C1)N1CCCO1,7.487
10,Cc1ccnc(CC(C)N(C)c2cc(C3CCNCC3)nc(C)n2)c1 (stereo not given),6.994
11,Cn1cnnc1CN1CCC2(CCC(=O)N(Cc3ccccn3)C2)CC1,-8.652
12,CS(=O)(=O)NCCCN1CCCC1c1ccccc1 (stereo not given),-6.695
13,CNCC(=O)N[C@H]1CN(c2nc(C)c3c(n2)CCCC3)C[C@@H]1C1CC1,-22.84
14,O=C(C1CCC1)N1CCN(Cc2ccsc2)[C@H]2CS(=O)(=O)C[C@H]21,-4.22
15,Cn1ccc(C(=O)NC2CCC23CCN(C(=O)c2ccccn2)CC3)c1 (stereo not given),-6.667
16,Cc1ccc(-c2nc(CN3CCn4c(nnc4C4CC4)C3)co2)cc1,-3.724
17,Cc1nn(C)c2c(NCCCn3cccn3)ncnc12,1.711
18,Cc1nnc(C(C)N2CCc3[nH]c4ccccc4c3C2)o1 (stereo not given),119.5
19,COCC1CN(Cc2ccc(C)o2)Cc2ncn(CC3CC3)c21 (stereo not given),4.542
20,Cc1occc1CNC(=O)Nc1ccc2nc(N3CCOCC3)oc2c1,-9.739
21,CCN1C(=O)C[C@@H]2[C@@H]1CCN2S(=O)(=O)c1ccc(OC)cc1,1.644
22,COc1ccc(C2=CCN(C(=O)C3CCCN(C(C)=O)C3)CC2)cc1 (stereo not given),109.7
23,CCN(Cc1ccco1)C(=O)NCC(c1cccs1)N(C)C (stereo not given),-4.593
24,CC(C)N(C)Cc1cncc2c1CCN(C(=O)c1ccccc1F)C2.Cl.Cl,-2.748
25,Cc1ncc(C(=O)N2CCCC(n3cccn3)C2)s1 (stereo not given),111.9

row,SMILES,Percent Effect [%]
1,Cl.c1cncc(CNCc2cccs2)c1,109.5
2,O=C(c1cc2ccccc2c(=O)[nH]1)N1CCN(CCO)CC1,-3.156
3,CC(C)(C)C(=O)Cn1nc(C2CC2)cc(C(F)(F)F)c1=O,3.486
4,CCSc1cc(C(=O)N(CC(F)F)C(C)C)ccn1,-6.776
5,Cc1cccc(N(CCC(N)=O)C(=O)c2cnccn2)c1,-11.19
6,Cc1nsc(N2CCN(C(=O)Nc3cccc(F)c3)CC2)n1,-8.293
7,c1ccc(N2CCN(Cc3cnc(C4CCCCO4)nc3)CC2)nc1 (stereo not given),112.3
8,O=C(NCc1ccco1)[C@@H]1CCO[C@@H]2CCN(c3ccncn3)C[C@H]21.O=C(O)C(F)(F)F,-22.24
9,CNC(=O)C1CCCN(C(=O)NCCC2Cc3ccccc3C2)C1 (stereo not given),-25.4
10,O=C(NCCC(O)c1cccs1)c1ccc(Br)o1 (stereo not given),-2.242
11,O=C(Cc1ccccn1)NCC1OCCc2cn(CC3CC3)nc21.O=C(O)C(F)(F)F (stereo not given),-22.67
12,O=C(CCc1ccco1)N1CCC(Nc2cccnn2)CC1,108.6
13,c1ccc(Cn2cccn2)c(CN2CCC3(CCCNC3)C2)c1 (stereo not given),-20.95
14,Cc1ccc([C@@H]2CN(C(=O)c3cc[nH]c3)C[C@H]2NC(=O)C2CC2)cc1,18.05
15,C[C@@H]1CN(Cc2cccnc2)C[C@]12CCN(CCN1CCCC1)C2=O.O=C(O)C(F)(F)F.O=C(O)C(F)(F)F.O=C(O)C(F)(F)F,95.13
16,COc1ccc(Nc2nc3c(C)nn(C)c3c(=O)n2C)c(OC)c1,-1.628
17,Cn1c(=O)[nH]c(=O)c2cc(C(=O)N3CCCC3C3CCCC3)cnc21 (stereo not given),9.231
18,COCC(=O)N1CC[C@@H](O)[C@@H]1Cc1ccccc1,-9.68
19,CN1CCN(C(=O)c2ccc(=O)n(C)c2)Cc2ccccc21,-3.616
20,O=C(CN1CC(n2cccn2)C1)NCCC1=CCCCC1,104.9
21,Cc1nc(CN2CCCC2c2noc(C(C)C)n2)oc1C (stereo not given),98.12
22,NC(=O)c1ccc(OCC(=O)N2CCCC(n3cccn3)C2)cc1 (stereo not given),-3.222
23,CCOc1ccc(NC(=O)NCc2cccnc2OCC)cc1,105.6
24,COc1ccc(C(C)n2ccnc2-c2cc3n(n2)CCCNC3)cc1F (stereo not given),6.118
25,COc1ccc(OCc2cc(C(=O)N3CCN[C@H](C)C3)n[nH]2)c(Cl)c1,-13.06
